According to PubChem BioAssay AID1159580 (chemical genetic matrix, 2015):
In all, about 5,500 compounds went through this assay and about 2,000 (36%) were called active. Inconclusive results (about 18%) are left out. No stated cut-off is given here; in the data, active means normalized growth mostly below about 0.91 (no sharp cut-off); inconclusive means no clear call, values can overlap the other calls; inactive means mostly above about 0.92. This is one part of the list.

Test: chemical genetic growth profiling, strain panel (AID 1159580);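 further: tested at 20 µM; growth read once vehicle control cultures reached saturation at 30 °C; 1 = growth at the plate median or of vehicle wells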
Conditions: S. cerevisiae deletion strains, growth OD
[1] = locus YDL101C, strain DUN1, stronger effect = lower value
[2] = locus YHR030C, strain SLT2, stronger effect = lower value
[3] = locus YHR079C, strain IRE1, stronger effect = lower value
[4] = locus YJL095W, strain BCK1, stronger effect = lower value
[5] = locus YJR066W, strain TOR1, stronger effect = lower value
[6] = locus YLR113W, strain HOG1, stronger effect = lower value
[7] = locus YNL183C, strain NPR1, stronger effect = lower value
[8] = locus YOR231W, strain MKK1, stronger effect = lower value
[9] = locus YPL256C, strain CLN2, stronger effect = lower value
[10] = locus YAL013W, strain DEP1, stronger effect = lower value
[11] = locus YBR229C, strain ROT2, stronger effect = lower value
[12] = locus YCL061C, strain MRC1, stronger effect = lower value
[13] = locus YDR150W, strain NUM1, stronger effect = lower value
[14] = locus YEL061C, strain CIN8, stronger effect = lower value
[15] = locus YGR078C, strain PAC10, stronger effect = lower value
[16] = locus YHR087W, strain rtc3, stronger effect = lower value
[17] = locus YJR043C, strain POL32, stronger effect = lower value
[18] = locus YJR075W, strain HOC1, stronger effect = lower value
[19] = locus YLR039C, strain RIC1, stronger effect = lower value
[20] = locus YLR058C, strain SHM2 (second series), stronger effect = lower value
[21] = locus YLR085C, strain ARP6, stronger effect = lower value
[22] = locus YLR262C, strain YPT6, stronger effect = lower value
[23] = locus YML094W, strain GIM5, stronger effect = lower value
[24] = locus YMR219W, strain ESC1, stronger effect = lower value
[25] = locus YMR263W, strain SAP30, stronger effect = lower value
[26] = locus YNL153C, strain GIM3, stronger effect = lower value
[27] = locus YNL298W, strain CLA4 (second series), stronger effect = lower value
[28] = locus YNL322C, strain KRE1, stronger effect = lower value
[29] = locus YNR030W, strain Alg12, stronger effect = lower value
[30] = locus YOL006C, strain TOP1, stronger effect = lower value
[31] = locus YPL055C, strain LGE1, stronger effect = lower value
[32] = locus YPL241C, strain CIN2, stronger effect = lower value
[33] = locus YPR135W, strain CTF4, stronger effect = lower value

Measured: normalized growth

O=C(CSc1nnnn1-c1ccccc1)c1ccccc1
active: locus YDR477W, strain SNF1, stronger effect = lower value 0.663 | locus YFR019W, strain FAB1, stronger effect = lower value 0.752 | locus YGR040W, strain KSS1, stronger effect = lower value 0.655 | locus YGR052W, strain FMP48, stronger effect = lower value 0.587 | locus YGR092W, strain DBF2, stronger effect = lower value 0.431 | [2] 0.397 | [3] 0.437 | [4] 0.415 | locus YJL157C, strain FAR1, stronger effect = lower value 0.664 | locus YJR066W, strain TOR1 (second series), stronger effect = lower value 0.182 | locus YKL048C, strain ELM1, stronger effect = lower value 0.799 | locus YKL067W, strain YNK1, stronger effect = lower value 0.662 | locus YKL101W, strain HSL1, stronger effect = lower value 0.641 | locus YKL203C, strain TOR2, stronger effect = lower value 0.573 | [6] 0.618 | locus YLR133W, strain CKI1, stronger effect = lower value 0.6 | locus YML070W, strain DAK1, stronger effect = lower value 0.608 | locus YMR205C, strain PFK2 (second series), stronger effect = lower value 0.696 | locus YNL020C, strain ARK1, stronger effect = lower value 0.61 | [7] 0.505 | locus YNL307C, strain MCK1 (second series), stronger effect = lower value 0.259 | locus YOL136C, strain PFK27, stronger effect = lower value 0.529 | locus YOR119C, strain RIO1, stronger effect = lower value 0.61 | [8] 0.448 | locus YPL031C, strain PHO85, stronger effect = lower value 0.571 | locus YPL153C, strain RAD53, stronger effect = lower value 0.538 | locus YPL204W, strain HRR25, stronger effect = lower value 0.524 | [9] 0.758
inactive: locus YAR019C, strain CDC15, stronger effect = lower value 0.96 | locus YBL105C, strain PKC1, stronger effect = lower value 0.958 | locus YBR135W, strain CKS1, stronger effect = lower value 0.958 | locus YBR136W, strain MEC1, stronger effect = lower value 0.955 | locus YBR160W, strain CDC28, stronger effect = lower value 0.957 | locus YDL017W, strain CDC7, stronger effect = lower value 0.962 | locus YDL028C, strain MPS1, stronger effect = lower value 0.949 | [1] 0.983 | locus YDL108W, strain KIN28, stronger effect = lower value 0.947 | locus YDL132W, strain cdc53, stronger effect = lower value 0.954 | locus YDL214C, strain PRR2, stronger effect = lower value 0.734 | locus YDR052C, strain DBF4, stronger effect = lower value 0.966 | locus YDR054C, strain cdc34, stronger effect = lower value 0.908 | locus YDR226W, strain ADK1, stronger effect = lower value 0.959 | locus YER123W, strain YCK3, stronger effect = lower value 0.677 | locus YER133W, strain GLC7, stronger effect = lower value 0.775 | locus YFL009W, strain cdc4, stronger effect = lower value 0.949 | locus YFL029C, strain CAK1, stronger effect = lower value 0.949 | locus YFR003C, strain YPI1, stronger effect = lower value 0.96 | locus YFR028C, strain CDC14, stronger effect = lower value 0.959 | locus YHR082C, strain KSP1, stronger effect = lower value 0.698 | locus YHR205W, strain SCH9, stronger effect = lower value 0.661 | locus YIL147C, strain SLN1, stronger effect = lower value 0.948 | locus YJL128C, strain PBS2, stronger effect = lower value 0.948 | locus YJR016C, strain ILV3, stronger effect = lower value 0.965 | [5] 0.486 | locus YKL193C, strain SDS22, stronger effect = lower value 0.952 | locus YLR403W, strain SFP1, stronger effect = lower value 0.663 | locus YMR001C, strain CDC5, stronger effect = lower value 0.95 | locus YMR277W, strain FCP1, stronger effect = lower value 0.946 | locus YNL006W, strain LST8, stronger effect = lower value 0.951 | locus YNL161W, strain CBK1, stronger effect = lower value 0.965 | locus YNL207W, strain RIO2, stronger effect = lower value 0.93 | locus YNL222W, strain SSU72, stronger effect = lower value 0.968 | locus YOL078W, strain AVO1, stronger effect = lower value 0.941 | locus YOR061W, strain CKA2, stronger effect = lower value 0.708 | locus YOR329C, strain SCD5, stronger effect = lower value 0.959 | locus YPL209C, strain IPL1, stronger effect = lower value 0.964 | locus YPR025C, strain CCL1, stronger effect = lower value 0.961 | locus YPR106W, strain ISR1, stronger effect = lower value 0.972 | locus YPR111W, strain DBF20, stronger effect = lower value 0.964 | strain NNK1, stronger effect = lower value 0.973 | strain TSCII, stronger effect = lower value 0.948

O=C(CSc1nnnn1-c1ccccc1)NC1Cc2ccccc2C1
inactive: [10] 1.02 | [11] 0.998 | [12] 1.02 | [1] 1 | locus YDL134C, strain PPH21, stronger effect = lower value 1 | [13] 0.988 | [14] 0.988 | [15] 1.02 | [2] 1.02 | [16] 0.99 | [17] 1.04 | [18] 1.01 | [19] 1.07 | [20] 0.996 | [21] 0.991 | [22] 1.07 | [23] 0.999 | [24] 0.996 | [25] 1 | locus YMR307W, strain GAS1, stronger effect = lower value 1.06 | locus YNL128W, strain TEP1, stronger effect = lower value 1 | [26] 1.03 | [27] 1.01 | [28] 0.999 | [29] 0.995 | [30] 0.944 | [31] 0.879 | [32] 0.985 | [33] 1.01

CSc1nnnn1-c1c(C)cccc1C
inactive: [10] 0.998 | [11] 0.973 | [12] 0.996 | [1] 1.02 | [13] 1.02 | [14] 0.972 | [15] 0.982 | locus YGR229C, strain SMI1, stronger effect = lower value 0.966 | [2] 0.96 | [16] 0.988 | locus YJL187C, strain SWE1, stronger effect = lower value 0.979 | [17] 0.982 | [18] 0.998 | locus YKL190W, strain CNB1, stronger effect = lower value 0.962 | [19] 0.969 | [20] 0.972 | [21] 0.999 | [22] 0.936 | [23] 1.08 | [24] 0.983 | [25] 1 | [26] 0.998 | [27] 0.984 | [28] 0.984 | [29] 1 | [30] 0.944 | [31] 1.01 | [32] 0.936 | [33] 1.01

Cc1[nH]c(C)c(Cl)c(=O)c1Cl
inactive: locus YAL021C, strain ccr4, stronger effect = lower value 1.01 | locus YAL026C, strain drs2, stronger effect = lower value 1.01 | locus YAL030W, strain snc1, stronger effect = lower value 0.998 | locus YBL061C, strain skt5, stronger effect = lower value 1 | locus YBR009C, strain hhf1, stronger effect = lower value 1.03 | locus YBR023C, strain chs3, stronger effect = lower value 1 | locus YBR171W, strain sec66, stronger effect = lower value 1 | locus YBR231C, strain swc5, stronger effect = lower value 0.996 | locus YBR279W, strain paf1, stronger effect = lower value 0.999 | locus YCL011C, strain gbp2, stronger effect = lower value 1.01 | locus YCL016C, strain dcc1, stronger effect = lower value 0.997 | [12] 0.998 | locus YCL069W, strain vba3, stronger effect = lower value 0.997 | locus YCR088W, strain abp1, stronger effect = lower value 1 | locus YDL005C, strain med2, stronger effect = lower value 1.01 | locus YDL040C, strain nat1, stronger effect = lower value 1 | locus YDR001C, strain nth1, stronger effect = lower value 0.994 | locus YDR069C, strain doa4, stronger effect = lower value 1.02 | locus YDR137W, strain rgp1, stronger effect = lower value 1.01 | locus YDR159W, strain sac3, stronger effect = lower value 0.981 | locus YDR195W, strain ref2 0.962 | locus YDR297W, strain sur2, stronger effect = lower value 1.01 | locus YDR334W, strain swr1, stronger effect = lower value 1 | locus YDR335W, strain msn5, stronger effect = lower value 1 | locus YDR392W, strain spt3, stronger effect = lower value 1.03 | locus YEL003W, strain gim4, stronger effect = lower value 1.01 | locus YEL037C, strain rad23, stronger effect = lower value 0.999 | locus YEL061C, strain CIN8 (second series), stronger effect = lower value 1.01 | locus YER015W, strain faa2, stronger effect = lower value 0.999 | locus YER016W, strain bim1, stronger effect = lower value 0.995 | locus YER111C, strain swi4, stronger effect = lower value 0.999 | locus YER155C, strain BEM2 (second series), stronger effect = lower value 1.01 | locus YFR010W, strain ubp6, stronger effect = lower value 1.01 | locus YGL167C, strain pmr1, stronger effect = lower value 0.999 | locus YGL173C, strain kem1, stronger effect = lower value 1 | locus YGL227W, strain vid30, stronger effect = lower value 0.996 | locus YGL240W, strain doc1, stronger effect = lower value 0.998 | locus YGL253W, strain hxk2, stronger effect = lower value 1.01 | locus YHR013C, strain ard1, stronger effect = lower value 0.979 | locus YHR027C, strain rpn1, stronger effect = lower value 0.992 | [2] 1.04 | [3] 1.03 | locus YHR142W, strain chs7, stronger effect = lower value 1.01 | locus YJL092W, strain hpr5, stronger effect = lower value 0.996 | locus YJL095W, strain BCK1 (second series), stronger effect = lower value 0.998 | [4] 0.983 | locus YJL115W, strain asf1, stronger effect = lower value 1.01 | locus YJL129C, strain trk1, stronger effect = lower value 0.992 | locus YJL154C, strain vps35, stronger effect = lower value 0.999 | locus YJL164C, strain tpk1, stronger effect = lower value 1.01 | locus YJL166W, strain qcr8, stronger effect = lower value 1.01 | [5] 0.986 | locus YKL160W, strain elf1, stronger effect = lower value 1 | locus YKR026C, strain gcn3, stronger effect = lower value 1 | locus YKR091W, strain srl3, stronger effect = lower value 1 | locus YLL001W, strain dnm1, stronger effect = lower value 1 | locus YLL026W, stronger effect = lower value 1 | locus YLL041C, strain sdh2, stronger effect = lower value 1 | locus YLR027C, strain aat2, stronger effect = lower value 1.01 | [6] 0.98 | locus YLR221C, strain rsa3, stronger effect = lower value 0.997 | locus YLR258W, strain gsy2, stronger effect = lower value 0.995 | locus YLR262C, strain YPT6 (second series), stronger effect = lower value 1.03 | locus YLR320W, strain mms22, stronger effect = lower value 1 | locus YLR342W, strain FKS1, stronger effect = lower value 1 | locus YLR357W, strain rsc2, stronger effect = lower value 1 | locus YLR370C, strain arc18, stronger effect = lower value 0.998 | locus YLR384C, strain iki3, stronger effect = lower value 0.995 | locus YML120C, strain ndi1, stronger effect = lower value 1.01 | locus YMR058W, strain fet3, stronger effect = lower value 1.01 | locus YMR125W, strain sto1, stronger effect = lower value 0.994 | locus YMR129W, stronger effect = lower value 0.993 | locus YMR205C, strain PFK2, stronger effect = lower value 0.988 | locus YMR231W, strain pep5, stronger effect = lower value 0.991 | locus YNL071W, strain lat1, stronger effect = lower value 1 | [7] 0.972 | locus YNL209W, strain ssb2, stronger effect = lower value 1.01 | locus YNL248C, strain rpa49, stronger effect = lower value 1.01 | locus YNL322C, strain KRE1 (second series), stronger effect = lower value 0.999 | locus YNR049C, strain mso1, stronger effect = lower value 1 | locus YOR001W, strain rrp6, stronger effect = lower value 1.01 | locus YOR070C, strain gyp1, stronger effect = lower value 1.01 | locus YOR080W, strain dia2, stronger effect = lower value 0.991 | locus YOR083W, strain WHI5, stronger effect = lower value 1.01 | locus YOR106W, strain vam3, stronger effect = lower value 1.02 | [8] 0.999 | locus YOR265W, strain rbl2, stronger effect = lower value 1.01 | locus YOR270C, strain vph1, stronger effect = lower value 1 | locus YOR290C, strain snf2, stronger effect = lower value 0.999 | locus YPL051W, strain arl3, stronger effect = lower value 1.01 | locus YPL078C, strain atp4, stronger effect = lower value 1 | locus YPL106C, strain sse1, stronger effect = lower value 1 | locus YPL240C, strain hsp82, stronger effect = lower value 0.991 | [9] 1.02
